Results on three compounds are retold here after PubChem BioAssay (EPA / NIEHS).

Calls of active or inactive are those of the source. How the source made its calls, unless noted: active means hit-call score of the fitted dose curve at least 0.9, where 1 is the maximum; inactive means score below 0.9.

Read-out in test [1]: Protein phosphatase 2A (PPP2R4), PTPA (gene 5524)
Briefly: LTEA_HepaRG_PPP2R4: Life Technologies and Expression Analysis (LTEA) Assay for Protein phosphatase 2A (PPP2R4) using HepaRG (AID 2283522). The settings on record: mRNA level, 48 h; actives raise or lower the signal. In a few lines: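 HepaRG, 48 h exposure, 8-pt half-log series from 100 uM, 0.5% DMSO vehicle, duplicates. Readout: PPP2R4 mRNA, Fluidigm qRT-PCR, housekeeping-normalized. Bidirectional curve fit vs DMSO baseline.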

Read-out in test [2]: Phosphatase and tensin (PTEN), PTEN (gene 5728)
Briefly: LTEA_HepaRG_PTEN: Life Technologies and Expression Analysis (LTEA) Assay for Phosphatase and tensin (PTEN) using HepaRG (AID 2283523). The settings on record: mRNA level, 48 h; actives raise or lower the signal. In outline:
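Expression of PTEN is quantified in the human liver line HepaRG following two days of dosing (top concentration 100 uM, half-log dilutions, 0.5% DMSO). Values derive from bidirectional curve fitting relative to DMSO controls.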

Read-out in test [3]: solute carrier (SLC22A1), SLC22A1 (gene 6580)
The experiment in a line: LTEA_HepaRG_SLC22A1: Life Technologies and Expression Analysis (LTEA) Assay for solute carrier (SLC22A1) using HepaRG (AID 2283524).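 On AC50: differentiated human HepaRG liver cells in serum-free induction medium.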 The settings on record: mRNA level, 48 h; actives raise or lower the signal. In outline:
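Transcript induction or suppression of SLC22A1 in human HepaRG cultures is scored after 48 h chemical treatment, with DMSO (0.5%) as baseline for bidirectional fitting. Concentrations span eight half-log points topping at 100 uM.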

Read-out in test [4]: Pyruvate Dehydrogenase Kinase 4 (PDK4), PDK4 (gene 5166)
The experiment in a line: LTEA_HepaRG_PDK4: Life Technologies and Expression Analysis (LTEA) Assay for Pyruvate Dehydrogenase Kinase 4 (PDK4) using HepaRG (AID 2283525). As to conditions: mRNA level, 48 h; actives raise or lower the signal. In a few lines: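 Eight-point, half-log concentration series (max 100 uM, 0.5% DMSO) applied to differentiated HepaRG cells for 48 h in duplicate. Endpoint: PDK4 mRNA induction or repression by qRT-PCR against DMSO baseline.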

Read-out in test [5]: NAD(P)H dehydrogenase [quinone] 1 (NQO1), NQO1 (gene 1728)
The experiment in a line: LTEA_HepaRG_NQO1: Life Technologies and Expression Analysis (LTEA) Assay for NAD(P)H dehydrogenase [quinone] 1 (NQO1) using HepaRG (AID 2283526). As to conditions: mRNA level, 48 h; actives raise or lower the signal. In outline: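 qRT-PCR read-out (Fluidigm TaqMan), normalized to three housekeeping genes, after 48 h chemical exposure of HepaRG cells. Concentrations: eight points, top 100 uM, half-log steps, 0.5% DMSO vehicle. Gain or loss of signal fitted relative to DMSO.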

Read-out in test [6]: Nuclear factor erythroid 2-related factor 2 (Homo sapiens) (UniProt Q16236)
Briefly: LTEA_HepaRG_NFE2L2: Life Technologies and Expression Analysis (LTEA) Assay for Nuclear factor erythroid 2-related factor 2 (NFE2L2) Transcription Factor using HepaRG (AID 2283527). The settings on record: mRNA level, 48 h; actives raise or lower the signal. In a few lines:
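Human liver HepaRG line treated in duplicate for 48 h with an eight-point series topping at 100 uM. Gene expression of NFE2L2 by qRT-PCR, bidirectionally fitted against the vehicle control.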

Read-out in test [7]: succinate dehydrogenase complex iron sulfur subunit B (SDHB), SDHB (gene 6390)
Briefly: LTEA_HepaRG_SDHB: Life Technologies and Expression Analysis (LTEA) Assay for succinate dehydrogenase complex iron sulfur subunit B (SDHB) using HepaRG (AID 2283528). As to conditions: mRNA level, 48 h; actives raise or lower the signal. In outline: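 HepaRG, 48 h exposure, 8-pt half-log series from 100 uM in 0.5% DMSO, duplicates. Readout: SDHB mRNA by Fluidigm qRT-PCR vs housekeeping genes; bidirectional fit relative to DMSO.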

Read-out in test [8]: Signal transducer and activator of transcription 3 (Homo sapiens) (UniProt P40763)
The experiment in a line: LTEA_HepaRG_STAT3: Life Technologies and Expression Analysis (LTEA) Assay for Signal transducer and activator of transcription (STAT3) using HepaRG (AID 2283529). The settings on record: mRNA level, 48 h; actives raise or lower the signal. In a few lines: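 In this transcriptional endpoint, HepaRG cultures receive test chemicals at up to 100 uM for 48 h, tested in duplicate. STAT3 mRNA is normalized to ACTB, GAPDH and POLR2A.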

Read-out in test [9]: solute carrier (SLCO1B1), SLCO1B1 (gene 10599)
Briefly: LTEA_HepaRG_SLCO1B1: Life Technologies and Expression Analysis (LTEA) Assay for solute carrier (SLCO1B1) using HepaRG (AID 2283530). The settings on record: mRNA level, 48 h; actives raise or lower the signal. In outline:
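SLCO1B1 transcript levels were quantified by TaqMan qRT-PCR using three housekeeping genes for normalization. This followed 48 h chemical exposure (100 uM top, half-log, 8 points, 0.5% DMSO) of HepaRG liver cells, with gain or loss fitted relative to DMSO.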

Read-out in test [10]: sulfotransferase 2A1 (SULT2A1), SULT2A1 (gene 6822)
Briefly: LTEA_HepaRG_SULT2A1: Life Technologies and Expression Analysis (LTEA) Assay for sulfotransferase 2A1 (SULT2A1) using HepaRG (AID 2283531). The settings on record: mRNA level, 48 h; actives raise or lower the signal. In outline:
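Expression change of SULT2A1, by qRT-PCR with three housekeeping-gene normalization, was scored bidirectionally versus DMSO. Cells: differentiated HepaRG, dosed in duplicate for 48 h across 8 points, highest 100 µM, half-log dilution, 0.5% DMSO.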

Read-out in test [11]: Transforming Growth Factor (TGFA), TGFA (gene 7039)
The experiment in a line: LTEA_HepaRG_TGFA: Life Technologies and Expression Analysis (LTEA) Assay for Transforming Growth Factor (TGFA) using HepaRG (AID 2283532). As to conditions: mRNA level, 48 h; actives raise or lower the signal. In a few lines:
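Gene expression of TGFA was quantified by qRT-PCR after human HepaRG cells were treated for 48 h with test chemicals (eight concentrations, highest 100 uM, 0.5% DMSO). Activity in either direction was fitted relative to DMSO.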

Read-out in test [12]: Transforming Growth Factor (TGFB1), TGFB1 (gene 7040)
The experiment in a line: LTEA_HepaRG_TGFB1: Life Technologies and Expression Analysis (LTEA) Assay for Transforming Growth Factor (TGFB1) Transporter using HepaRG (AID 2283533). The settings on record: mRNA level, 48 h; actives raise or lower the signal. In outline: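 TGFB1 transcript measured by qRT-PCR with normalisation to three housekeeping genes (ACTB, GAPDH, POLR2A); human HepaRG line treated in duplicate for 48 hr with an 8-point series topping at 100 uM, 0.5% DMSO vehicle, bidirectionally fitted.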

Read-out in test [13]: TIMP1, TIMP1 (gene 7076)
Briefly: LTEA_HepaRG_TIMP1: Life Technologies and Expression Analysis (LTEA) Assay for TIMP1 using HepaRG (AID 2283534). The settings on record: mRNA level, 48 h; actives raise or lower the signal. In a few lines:
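Bidirectional change in TIMP1 transcript versus 0.5% DMSO, measured by TaqMan qRT-PCR with three housekeeping genes for normalization. HepaRG human liver cells dosed 48 h in duplicate, top concentration 100 uM with half-log dilutions.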

Read-out in test [14]: Tumor necrosis factor receptor 1 (TNFRSF1A), TNFRSF1A (gene 7132)
The experiment in a line: LTEA_HepaRG_TNFRSF1A: Life Technologies and Expression Analysis (LTEA) Assay for Tumor necrosis factor receptor 1 (TNFRSF1A) using HepaRG (AID 2283535). The settings on record: mRNA level, 48 h; actives raise or lower the signal. In outline: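 mRNA measured by qRT-PCR (TaqMan, Fluidigm arrays) against ACTB/GAPDH/POLR2A housekeepers after 48 h chemical exposure of HepaRG cells. Top concentration 100 uM, half-log 8-point series, duplicates; vehicle 0.5% DMSO, both fit directions.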

Read-out in test [15]: Thyroid Hormone Responsive (THRSP), THRSP (gene 7069)
Briefly: LTEA_HepaRG_THRSP: Life Technologies and Expression Analysis (LTEA) Assay for Thyroid Hormone Responsive (THRSP) using HepaRG (AID 2283536). As to conditions: mRNA level, 48 h; actives raise or lower the signal. In a few lines: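 Cell model: human HepaRG, approx. 100,000 cells/well, 0.5% DMSO vehicle. Exposure lasts 48 h; phenobarbital 1 mM serves as induction positive control. Gene expression is measured by qRT-PCR against three endogenous control genes.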

Read-out in test [16]: Cellular tumor antigen p53 (Homo sapiens) (UniProt P04637)
Briefly: LTEA_HepaRG_TP53: Life Technologies and Expression Analysis (LTEA) Assay for Tumor Protein P53 (TP53) using HepaRG (AID 2283537). The settings on record: mRNA level, 48 h; actives raise or lower the signal. In a few lines:
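HepaRG, 48 h exposure, top 100 uM, half-log 8-point, 0.5% DMSO vehicle, duplicates. Read: TP53 mRNA by TaqMan qRT-PCR, normalised to ACTB/GAPDH/POLR2A; bidirectional fit vs DMSO.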

Read-out in test [17]: UDP glucuronosyltransferase (UGT1A1), UGT1A1 (gene 54658)
Briefly: LTEA_HepaRG_UGT1A1: Life Technologies and Expression Analysis (LTEA) Assay for UDP glucuronosyltransferase (UGT1A1) using HepaRG (AID 2283538). The settings on record: mRNA level, 48 h; actives raise or lower the signal. In a few lines:
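HepaRG, 48 h chemical exposure (top 100 uM, half-log 8-pt, 0.5% DMSO vehicle), duplicate wells; qRT-PCR (TaqMan, Fluidigm array) for UGT1A1 mRNA, housekeeping-normalized; bidirectional curve fit vs DMSO baseline.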

Read-out in test [18]: UDP glucuronosyltransferase (UGT1A6), UGT1A6 (gene 54578)
Briefly: LTEA_HepaRG_UGT1A6: Life Technologies and Expression Analysis (LTEA) Assay for UDP glucuronosyltransferase (UGT1A6) using HepaRG (AID 2283539). The settings on record: mRNA level, 48 h; actives raise or lower the signal. In outline: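 Expression was quantified by TaqMan qRT-PCR on Fluidigm arrays with ACTB/GAPDH/POLR2A normalization and bidirectional fitting against 0.5% DMSO. HepaRG cells (~100,000/well) were treated in duplicate for 48 h at eight half-log concentrations up to 100 uM in serum-free induction medium.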

Read-out in test [19]: X-box binding protein 1 (XBP1), XBP1 (gene 7494)
The experiment in a line: LTEA_HepaRG_XBP1: Life Technologies and Expression Analysis (LTEA) Assay for X-box binding protein 1 (XBP1) using HepaRG (AID 2283540). The settings on record: mRNA level, 48 h; actives raise or lower the signal. In outline:
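XBP1 transcript by qRT-PCR (housekeeping-normalized: ACTB, GAPDH, POLR2A) after 48 h chemical treatment of HepaRG cells, 8-point half-log series topping at 100 uM, vehicle 0.5% DMSO. Gain and loss of signal fitted relative to DMSO.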

The nature of test [20]: LTEA_HepaRG_LDH_cytotoxicity: Cytotoxicity Assessment in the Life Technologies and Expression Analysis (LTEA) Assay (AID 2283563; active means hit-call score of the fitted dose curve at least 0.9, where 1 is the maximum;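 on AC50: LDH activity released into spent culture medium as a marker of cell death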). In a few lines:
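LDH release into culture medium read after 48 h chemical treatment of HepaRG cells. Duplicate wells, eight-point half-log series topping at 100 uM, 0.5% DMSO vehicle and baseline.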

Nuclear factor erythroid 2-related factor 2 (Homo sapiens), sequence (Q16236 whole entry, looked up): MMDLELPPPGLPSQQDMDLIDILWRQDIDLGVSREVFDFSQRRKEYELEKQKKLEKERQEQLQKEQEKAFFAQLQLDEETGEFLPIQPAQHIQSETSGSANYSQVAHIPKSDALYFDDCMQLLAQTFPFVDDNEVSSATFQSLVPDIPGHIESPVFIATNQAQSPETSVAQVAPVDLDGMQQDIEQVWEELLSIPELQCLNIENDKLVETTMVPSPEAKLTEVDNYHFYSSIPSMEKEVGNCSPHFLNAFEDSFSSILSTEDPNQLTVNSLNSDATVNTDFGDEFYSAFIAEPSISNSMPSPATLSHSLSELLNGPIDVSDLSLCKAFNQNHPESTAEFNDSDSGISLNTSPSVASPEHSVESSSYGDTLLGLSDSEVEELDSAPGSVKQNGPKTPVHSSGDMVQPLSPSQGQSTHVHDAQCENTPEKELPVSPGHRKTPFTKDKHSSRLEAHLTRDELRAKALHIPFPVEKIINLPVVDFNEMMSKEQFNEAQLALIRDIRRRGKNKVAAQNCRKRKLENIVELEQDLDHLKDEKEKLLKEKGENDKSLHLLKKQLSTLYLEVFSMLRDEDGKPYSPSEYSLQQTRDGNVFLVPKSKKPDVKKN
Cellular tumor antigen p53 (Homo sapiens), sequence (P04637 whole entry, looked up): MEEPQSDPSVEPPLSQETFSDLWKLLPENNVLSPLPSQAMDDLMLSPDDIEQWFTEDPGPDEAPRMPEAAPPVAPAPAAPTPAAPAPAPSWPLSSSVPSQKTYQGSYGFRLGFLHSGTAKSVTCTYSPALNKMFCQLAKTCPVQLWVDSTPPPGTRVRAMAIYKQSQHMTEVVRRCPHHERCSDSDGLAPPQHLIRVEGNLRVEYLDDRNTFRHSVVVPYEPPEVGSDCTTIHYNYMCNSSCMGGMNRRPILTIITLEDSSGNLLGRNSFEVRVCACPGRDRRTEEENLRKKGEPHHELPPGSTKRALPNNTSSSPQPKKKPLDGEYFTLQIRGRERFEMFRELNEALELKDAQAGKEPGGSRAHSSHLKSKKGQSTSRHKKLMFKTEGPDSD
Signal transducer and activator of transcription 3 (Homo sapiens), sequence (P40763 whole entry, looked up): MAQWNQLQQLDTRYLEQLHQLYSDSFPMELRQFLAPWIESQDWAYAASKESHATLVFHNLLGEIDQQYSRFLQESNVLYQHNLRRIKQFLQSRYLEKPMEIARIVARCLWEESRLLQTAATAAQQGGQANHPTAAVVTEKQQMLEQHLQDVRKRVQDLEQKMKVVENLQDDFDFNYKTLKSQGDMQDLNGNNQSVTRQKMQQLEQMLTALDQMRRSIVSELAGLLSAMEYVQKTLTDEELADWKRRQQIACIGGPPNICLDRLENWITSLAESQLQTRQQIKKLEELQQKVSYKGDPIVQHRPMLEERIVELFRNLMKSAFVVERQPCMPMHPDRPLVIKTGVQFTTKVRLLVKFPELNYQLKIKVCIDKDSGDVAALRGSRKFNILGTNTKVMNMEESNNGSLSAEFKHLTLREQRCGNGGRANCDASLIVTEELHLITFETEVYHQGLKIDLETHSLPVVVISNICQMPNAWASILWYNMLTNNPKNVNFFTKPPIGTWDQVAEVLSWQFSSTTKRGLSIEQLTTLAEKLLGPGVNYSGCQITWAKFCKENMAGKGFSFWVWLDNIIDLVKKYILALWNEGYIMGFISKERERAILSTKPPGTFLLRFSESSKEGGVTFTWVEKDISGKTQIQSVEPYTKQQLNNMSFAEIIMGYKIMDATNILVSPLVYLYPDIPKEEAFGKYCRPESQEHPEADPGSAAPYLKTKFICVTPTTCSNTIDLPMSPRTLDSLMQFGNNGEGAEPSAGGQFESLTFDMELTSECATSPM

For orientation: AC50 means the concentration at which the activity in the assay is half-maximal. Take `CCNc1nc(Cl)nc(NC(C)(C)C#N)n1`: the result in test [1], in test [2], in test [3], in [4], in test [5] and in test [6] was inactive. Moreover, the call in test [7], in test [8], in test [9], in [10], in test [11] and in [12] was inactive. The outcome in test [13], in test [14], in [15], in [16], in test [18] and in test [19] was inactive. In test [20], the compound was called inactive. Also, the AC50 in test [17] was 3.53 µM (active).
Turning to `CCCOCC(=Nc1ccc(Cl)cc1C(F)(F)F)n1ccnc1`, the AC50 is 80.7 µM (active) in test [1]; 81.8 µM (active) in [2]; 21.4 µM (active) in [3]; 11.5 µM (active) in [4]; 50 µM (active) in test [8]; 15.8 µM (active) in [9]. Also, the AC50 is 66.6 µM (active) in [10]; 92.4 µM (active) in [11]; 50 µM (active) in test [12]; 88.9 µM (active) in [13]; 93.7 µM (active) in [14]; 19.1 µM (active) in [15]. In addition, the AC50 in test [16] is 86.9 µM (active); in [17], 3.03 µM (active); in test [18] it was 69 µM (active); in test [20] it was 78.9 µM (active). The result in test [5], in test [6], in test [7] and in test [19] was inactive.
For `CCCCOC(=O)c1ccccc1C(=O)O`, the outcome in [1], in test [2], in test [3], in [4], in test [5] and in test [6] was inactive. For the same compound, the call in test [7], in test [8], in test [9], in test [10], in [11] and in test [12] was inactive. The outcome in test [13], in test [14], in test [15], in [16], in test [18] and in [19] was inactive. The call in test [20] was inactive. In test [17], the AC50 was 17 µM (active).
